Screen size: about 53,000 compounds; about 900 (1.7%) showed an effect of 50% or more. Many of the other results were omitted from the sample, so strong results are more common in it than they were.
Each compound was assayed on Mycobacterium tuberculosis (assay: Cornell - Phenotypic assay to identify agents that inhibit growth of Mycobacterium tuberculosis). Conditions: 10 mM as filed; unlikely as a test dose.
Type: functional
Set-up: scale not given: direction of the effect not stated beside the values
With `CCS(=O)(=O)N1CC(c2nc(-c3cccs3)no2)C1` the “Percent Effect” value was 8.063%.
With `CN(C)S(=O)(=O)N1CCN(c2ccnc(N3CCCC3)n2)CC1` the “Percent Effect” value was 12.56%.
For `CN1CCN(c2ncccc2N)CC1`, the “Percent Effect” value was -43.88%.
In the case of `CCC(CO)N(Cc1cccnc1)C(=O)c1ccncc1F` (stereo not given), the “Percent Effect” value is reported as 1.978%.
In the case of `Cc1ccc(C(O)CNCc2c(C(C)C)nn(C)c2N(C)C)cc1` (stereo not given), the “Percent Effect” value is reported as 104.4%.
For `Cc1nn(C)cc1-c1cc(C(=O)NCC(C)(C)c2ccccc2F)n[nH]1`, the “Percent Effect” value was -16.11%.
For `CCOc1ccc(NC(=O)c2[nH]c(C)cc2C)cc1CO`, the “Percent Effect” value was 102.6%.
In the case of `COc1ccccc1NC(=O)CC(C)NCCc1sc(C)nc1C` (stereo not given), the “Percent Effect” value is reported as 109.1%.
In the case of `COc1ccccc1NCC(=O)NCc1scnc1C`, the “Percent Effect” value is reported as 3.418%.
With `Cl.Nc1cccnc1N1CCCCCC1` the “Percent Effect” value was 72.92%.
`Cc1cc(NS(=O)(=O)c2ccc(Cl)s2)ccc1-n1cccc1C(=O)O` was tested, and the “Percent Effect” value was 25.94%.
For `Cn1nc(CN2CCCCC(N)C2)c2c(Cl)cccc21` (stereo not given), the “Percent Effect” value was -4.365%.
In the case of `CCOCC1CCN(C(=O)C(c2ccccc2F)N(C)C)CC1` (stereo not given), the “Percent Effect” value is reported as 28.27%.
With `COc1ccnc(N2CCc3ccc(OC(F)F)cc3C2)n1` the “Percent Effect” value was 105.8%.
In the case of `c1nc(CCNc2nc(C3CC3)nc3c2CCNCC3)c[nH]1`, the “Percent Effect” value is reported as 8.345%.
With `Cn1cc(N2CCCC(SCc3nc(C4CC4)no3)C2=O)cn1` (stereo not given) the “Percent Effect” value was -5.692%.
`CCN(C(=O)c1nc2c(s1)CCCN2c1ccc(C)nn1)C(C)C` was tested, and the “Percent Effect” value was 10.96%.
With `CNC(=O)[C@@H]1CN(C(=O)C(C)C)C[C@H]1c1ccnc(N2CCCC2)n1.Cl` the “Percent Effect” value was 37.07%.
`COc1ccc(S(=O)(=O)N2CCOC(C)(C(N)=O)C2)cc1` (stereo not given) was tested, and the “Percent Effect” value was 55.81%.
For `CN(C)CCC1CCN(c2cc(N3CCCC3CO)ncn2)CC1` (stereo not given), the “Percent Effect” value was -19.44%.
With `Cc1cn2c(n1)CCC(NC(=O)CNS(C)(=O)=O)C2` (stereo not given) the “Percent Effect” value was -12.28%.
With `Cc1nc(N2CCC(CC(=O)N3CCCC3)CC2)c2cnn(C)c2n1` the “Percent Effect” value was 3.468%.
In the case of `Cc1ccc(S(=O)(=O)NC(=O)c2c(C)noc2C(C)C)cc1C`, the “Percent Effect” value is reported as 26.09%.
With `c1ccc(CN2CCC(Nc3ncnc4c3CCNCC4)C2)cc1` (stereo not given) the “Percent Effect” value was 21.59%.
In the case of `CC(C)CN1C(=O)C2(CCN(Cc3nccs3)C2)c2ccccc21.O=C(O)C(F)(F)F` (stereo not given), the “Percent Effect” value is reported as 25.63%.
With `CN(C)c1nccc(NCc2cc(-c3ccco3)n[nH]2)n1` the “Percent Effect” value was 37.45%.
In the case of `Cc1nnc(CN(Cc2ccc3c(c2)OCO3)C2CCC(C)CC2)o1` (stereo not given), the “Percent Effect” value is reported as 50.97%.
With `Cc1cc(-c2ccc(=O)n(CCNC(=O)C3CC3)n2)c(C)o1` the “Percent Effect” value was 55.53%.
`Cc1nc(C2CCN(C(=O)c3ccn(C)n3)CC2)c2sccn12` was tested, and the “Percent Effect” value was -12.4%.
In the case of `c1ccc(-c2cccc(N3CCC(NCCc4cscn4)CC3)c2)cc1`, the “Percent Effect” value is reported as 93.63%.
For `CCSc1cccc(NCc2cccnc2)c1`, the “Percent Effect” value was 12.75%.
`COCCC1(CNC(=O)Nc2ccc(-n3cccn3)cc2)CCC1` was tested, and the “Percent Effect” value was 21.41%.
With `COc1cccc(CNCC2CN(C)CCO2)c1` (stereo not given) the “Percent Effect” value was 10.27%.
With `CCn1nc(C)c2nc(C)nc(NCCc3ccccc3)c21` the “Percent Effect” value was 18.42%.
In the case of `Cc1cc2nc(C(C)C)cc(N3CCC(O)CC3)n2n1`, the “Percent Effect” value is reported as 7.748%.
In the case of `CS(=O)(=O)C1CCN(S(=O)(=O)c2ccc(F)c(F)c2)CC1`, the “Percent Effect” value is reported as 25.65%.
With `Cc1cc2ccccc2n1CCC(=O)N1CCCC1Cn1cccn1` (stereo not given) the “Percent Effect” value was 91.97%.
For `O=C(O)C(F)(F)F.O=C1[C@H]2CN(c3ncccn3)C[C@H]2CN1CCN1CCCC1`, the “Percent Effect” value was 1.191%.
In the case of `Cc1cc(-c2cnc(NCc3ccccn3)nc2C(C)C)on1`, the “Percent Effect” value is reported as 76.78%.
In the case of `COCCNC(=O)CSCc1nc(O)c2cc(C(C)C)sc2n1`, the “Percent Effect” value is reported as -18.87%.
For `CNC(=O)[C@@H]1CN(C(=O)CCOC)C[C@H]1c1ccnc(N2CCCC2)n1.Cl`, the “Percent Effect” value was 43.65%.
In the case of `CNC(=O)c1cccc(CC2COCCN(Cc3ccsc3)C2)n1` (stereo not given), the “Percent Effect” value is reported as -5.574%.
In the case of `CN(C)C(=O)c1cn2cc(-c3ccccc3Cl)n(CC3CC3)c(=O)c2n1`, the “Percent Effect” value is reported as 8.491%.
`Cn1cc(C(=O)N2CCO[C@@H]3CN(C4CCC4)C[C@@H]3C2)cn1` was tested, and the “Percent Effect” value was 3.925%.
`COc1ccc(CNC(Cc2ccsc2)c2ccc(C)cn2)c(OC)c1` (stereo not given) was tested, and the “Percent Effect” value was 18.63%.
With `CC(C)N1CCCC1c1nc(N(C)C)ncc1I` (stereo not given) the “Percent Effect” value was 5.368%.
With `NS(=O)(=O)c1cccnc1NCc1ccco1` the “Percent Effect” value was 9.166%.
For `Cn1nc(-c2cccc(Cl)c2)c(Br)c1C(=O)O`, the “Percent Effect” value was 24.18%.
With `CCOCC(=O)N1CCc2nc(C)nc(NC(C)C)c2CC1` the “Percent Effect” value was -12.05%.
For `CC(=O)N1CCC(C(=O)NC2CCc3nccn3C2)CC1` (stereo not given), the “Percent Effect” value was -4.558%.
`O=C(NCCN1CCNC1=O)c1cc(-c2ccc(O)cc2)n[nH]1` was tested, and the “Percent Effect” value was 15.58%.
With `COC(=O)[C@H](CC(C)C)NC(=O)c1snnc1-c1ccc(OC)cc1` the “Percent Effect” value was 25.36%.
`Cc1cc(C)nc(N2CCC(Cn3cc(C(=O)N(C)C)cn3)CC2)n1` was tested, and the “Percent Effect” value was 9.732%.
In the case of `Cn1ncc2c(N3CCN4CCCCC4C3)nc(C3CCCC3)nc21` (stereo not given), the “Percent Effect” value is reported as 27.57%.
In the case of `Fc1cccnc1O[C@@H]1CN(Cc2ccccn2)[C@@H]2CCCO[C@@H]21.O=C(O)C(F)(F)F.O=C(O)C(F)(F)F`, the “Percent Effect” value is reported as 2.355%.
In the case of `CCOC1Sc2nnc(C)n2N=C1c1ccc(F)cc1` (stereo not given), the “Percent Effect” value is reported as 27.03%.
With `NC(=O)C1=NC2=NS(=O)(=O)c3ccccc3N2N1Cc1ccc(Br)cc1` the “Percent Effect” value was 106.5%.
For `Cc1ccc(C2CSCCN2C(=O)c2cccs2)o1` (stereo not given), the “Percent Effect” value was -1.514%.
`Cc1cccc(NC2CCN(C(=O)Nc3cn[nH]c3)CC2)n1` was tested, and the “Percent Effect” value was 5.834%.
With `Cc1nn(CCCNC(=O)C2CCN(S(C)(=O)=O)CC2)c(Cl)c1Cl` the “Percent Effect” value was 51.75%.
With `Cc1cc(=O)[nH]c(-n2nc(C)c(CCC(=O)NCc3cccs3)c2C)n1` the “Percent Effect” value was 13.95%.
With `COc1ccc(C2CC(=O)Nc3nc(N4CCOCC4)sc32)cc1` (stereo not given) the “Percent Effect” value was 22.64%.
With `Cc1nc(-c2ccncc2)ncc1C(C)NC(=O)Cn1ccccc1=O` (stereo not given) the “Percent Effect” value was -23.83%.
In the case of `CN(Cc1ccc(F)cc1)CC1(O)CCN(C(=O)c2ccccn2)C1` (stereo not given), the “Percent Effect” value is reported as 17.87%.
With `CC(NC(=O)NCc1ccccc1F)(C(=O)O)c1ccco1` (stereo not given) the “Percent Effect” value was -0.26%.
`CN(C)S(=O)(=O)c1ccc(-c2nc(C#N)c(NC(C)(C)C)o2)o1.Cl` was tested, and the “Percent Effect” value was 104.3%.
`Cc1nn(C)cc1C(=O)NCc1csc(C2CC2)n1` was tested, and the “Percent Effect” value was 0.3942%.
For `Cc1nc(CN2CCCC(NCc3sccc3C)C2)no1` (stereo not given), the “Percent Effect” value was -19.65%.
For `CNC(=O)c1cnn2c(C3CCCN3)ccnc12` (stereo not given), the “Percent Effect” value was -26.66%.
`C[S+]([O-])c1nncn1CC(=O)c1ccc2c(c1)CCO2` (stereo not given) was tested, and the “Percent Effect” value was 2.009%.
For `COc1cc(C2(C(=O)N3CCCC(n4cncn4)C3)CC2)ccc1C` (stereo not given), the “Percent Effect” value was 9.425%.
For `O=C(Cc1cccs1)NCc1ccnc(C2CCCOC2)n1` (stereo not given), the “Percent Effect” value was 6.218%.
With `O=C(Nc1cccc(N2CCCC2)c1)C1CCCN1c1nccs1` (stereo not given) the “Percent Effect” value was 57.22%.
With `Cc1ccc(S(=O)(=O)NC2=NCN(CCc3cccs3)CN2)cc1` the “Percent Effect” value was -5.965%.
`CCn1ncc(-c2cc(C(F)(F)F)nc(N3CCC(N)CC3)n2)c1C` was tested, and the “Percent Effect” value was 50.19%.
With `Cc1csc(CNc2cnn(C(C)C)c2)n1` the “Percent Effect” value was -3.592%.
For `COC(=O)Cn1c(C)cc(=O)n2nc(-c3cccs3)nc12`, the “Percent Effect” value was -3.318%.
In the case of `CC(=O)N1CCc2[nH]cnc2C12CCN(C(=O)Cc1cccs1)CC2`, the “Percent Effect” value is reported as 5.963%.
With `COCC1COCCC12CCN(C(=O)COc1ccccc1C)CC2` (stereo not given) the “Percent Effect” value was -10.81%.
With `CCOC(C)c1nc(Cn2cc(-n3cccc3)cn2)cs1` (stereo not given) the “Percent Effect” value was 56.69%.
With `N#CCCN(CCC#N)C(=O)CN1CCCC1Cc1cccc(F)c1` (stereo not given) the “Percent Effect” value was 5.513%.
With `CC(=O)Nc1nc(C(=O)NCc2ccc(N3CCCC3)nc2)cs1` the “Percent Effect” value was -0.1463%.
In the case of `Cc1nc(Cn2c3c(ccc2=O)CC(NC(N)=O)CC3)cs1` (stereo not given), the “Percent Effect” value is reported as -11.16%.
`CC(C)COC(=O)N1CC(=O)N(CCCc2ccccc2)CC(O)C1` (stereo not given) was tested, and the “Percent Effect” value was 6.947%.
`Cc1nc(CN2CCCN(Cc3nc4c(F)cccc4[nH]3)CC2)no1` was tested, and the “Percent Effect” value was -62.54%.
`COc1cc(NCc2cccnc2)c(-c2nn[nH]n2)cc1OC` was tested, and the “Percent Effect” value was -25.93%.
With `OCCN1CCN(Cc2cc3c(cc2Br)OCCO3)CC1` the “Percent Effect” value was -50.33%.
With `O=C(c1ncccn1)N1C[C@@H]2CC[C@H](Oc3cccc(F)c3)[C@@H]2C1` the “Percent Effect” value was 15.44%.
For `Cc1nc(C)n(CC2CCCN(Cc3ccc4c(c3)OCCO4)C2)n1` (stereo not given), the “Percent Effect” value was 7.597%.
For `CC(C)(C)NC(=O)CNC(=O)Nc1cc(-c2ccccc2)ns1`, the “Percent Effect” value was 38.08%.
For `Cn1c(CCN2CCN(c3ccc(O)cc3)CC2)nc2ccccc21`, the “Percent Effect” value was 103.8%.
`Cc1noc(C)c1-c1cc(CCC2CN(C(=O)C(C)C)CCO2)ncn1` (stereo not given) was tested, and the “Percent Effect” value was 37.61%.
In the case of `Cc1c(C(=O)N(C)CC(F)(F)F)nnn1-c1ccc(F)cc1`, the “Percent Effect” value is reported as 26.05%.
With `OC[C@H]1CCCN1c1nccc(-c2c[nH]nc2C2CCCCC2)n1` the “Percent Effect” value was 4.191%.
In the case of `CC(=O)N1CCCC1c1ccc(Br)cn1` (stereo not given), the “Percent Effect” value is reported as -5.926%.
In the case of `CC(c1ccc(F)cc1F)N1CCN(CCC(=O)NC(N)=O)CC1` (stereo not given), the “Percent Effect” value is reported as -2.983%.
For `COc1cccc(C(=O)NS(=O)(=O)c2cc(Cl)sc2Cl)c1OC(F)F`, the “Percent Effect” value was 16.97%.
In the case of `CCCNC(=O)c1nn(CC)cc1NC(=O)c1cn(C)nc1C`, the “Percent Effect” value is reported as 34.88%.
With `NC(=O)C1(CCCc2ccccn2)CCCN(Cc2ncc[nH]2)C1` (stereo not given) the “Percent Effect” value was -6.495%.
`CN(Cc1nnc(C2CC2)n1C)C1CCN(Cc2ccccc2)C1` (stereo not given) was tested, and the “Percent Effect” value was 104.3%.
